The full list was thinned out, with hits kept by preference.
SF-1 inh: SF-1 (human) inhibition; Q13285; CHO-K1 Gal4-SF-1 LBD luciferase reporter; inhibition, % at 10 µM; 65,000 tested, 0.55% active; AID 525;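 active means inhibition above the mean inhibition of all tested compounds plus 3 SD, cut at about 48% in these data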
Target sequence (Q13285 whole entry, looked up, the tested form may be a part): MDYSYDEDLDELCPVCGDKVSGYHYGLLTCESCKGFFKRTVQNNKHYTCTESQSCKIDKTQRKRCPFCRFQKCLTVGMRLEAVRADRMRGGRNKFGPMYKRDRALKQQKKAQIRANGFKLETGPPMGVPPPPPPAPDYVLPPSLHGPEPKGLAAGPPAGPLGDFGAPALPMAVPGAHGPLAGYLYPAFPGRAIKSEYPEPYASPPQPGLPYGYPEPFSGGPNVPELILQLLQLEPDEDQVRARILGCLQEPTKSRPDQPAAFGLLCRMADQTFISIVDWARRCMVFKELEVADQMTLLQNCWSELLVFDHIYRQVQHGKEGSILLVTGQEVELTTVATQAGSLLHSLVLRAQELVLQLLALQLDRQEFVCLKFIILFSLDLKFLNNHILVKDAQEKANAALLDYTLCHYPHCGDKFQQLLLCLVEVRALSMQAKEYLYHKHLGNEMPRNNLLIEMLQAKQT
A number is an active result; i = inactive.

SMILES	SF-1 inh
O=C1NC(NS(=O)(=O)c2ccccc2)(C(F)(F)F)C(=O)N1Cc1cccnc1 (centres undefined)	i
COCCCNC(=O)CS(=O)Cc1nc(-c2ccccc2C)oc1C (centres undefined)	i
Cn1c(SCC(=O)Nc2sc3c(c2C#N)CCC3)nnc1C1COc2ccccc2O1 (centres undefined)	i
CCc1ccccc1NC(=O)CSc1nnc([C@@H]2CCCN2C(=O)OC(C)(C)C)o1	i
COc1ccc(S(=O)(=O)N(Cc2ccccc2)Cc2nc3ccccc3c(=O)[nH]2)cc1	i
CCOC(=O)c1ccc(NS(=O)(=O)c2ccc3[nH]c(=O)[nH]c3c2)cc1	i
COc1cc2c(cc1OC)C(C)N(C(=O)C1COc3ccccc3O1)CC2 (centres undefined)	i
CCCn1nc(Oc2nc(SC)nc(N(C)C)n2)ccc1=O	i
CC(C)c1nc(SCC(=O)Nc2ccc3c(c2)OCCO3)c2c(=O)n(C)c(=O)n(C)c2n1	i
CN(C)c1ccc(-c2nc3ccccc3n2C)cc1	59
CC(OC(=O)CNC(=O)c1ccc2c(c1)OCO2)C(=O)NCCC1=CCCCC1 (centres undefined)	i
COc1ccc2[nH]c(=O)c(CN(C(=O)C3CCCO3)c3cccc(C)c3)cc2c1 (centres undefined)	i
CCCCN1CC(C(=O)NC2CCCCC2)CC1=O (centres undefined)	i
COC(=O)c1ccc(NC(=O)CN(c2ccc(OC)cc2)S(C)(=O)=O)cc1	i
CCN1C(=Nc2ccc(Cl)cc2)SC/C1=C\C(=O)OC	i
COc1ccc(S(=O)(=O)N(CC(=O)N2CCN(C)CC2)c2ccc(C)cc2)cc1OC	i
CCC(C)(C)n1nnnc1C(c1cccc(C#N)c1)N1CCN(c2cccc(C)c2C)CC1 (centres undefined)	i
COc1ccc(C(NC(C)=O)c2ccc3cccnc3c2O)c(OC)c1 (centres undefined)	82
COc1cc(C2Nc3cccc4cccc(c34)N2)cc(OC)c1OC(C)=O	82
CCC(=O)Nc1nc2ccc3nc(C)sc3c2s1	i
Cc1ccc(S(=O)(=O)N2CCN(C(=O)CN3CCN(C)CC3)C2)cc1	i
COC(=O)c1cccc(C(=O)Nc2ccc(C)cc2)n1	i
CC(C(=O)NC1CCCC1)N(Cc1ccc2c(c1)OCO2)C(=O)c1snc(C(N)=O)c1N (centres undefined)	i
Cc1ccc2[nH]c(-c3cccc(N)c3)cc2c1	i
O=S(=O)(Nc1cccnc1)c1ccc2c(c1)OCCO2	i
SMILES	SF-1 inh
CCN(C)c1ccc(/C=N\n2nnnc2N)cc1	i
O=C(NCc1nnc(SC/C=C/c2ccccc2)o1)c1ccco1	i
COc1ccccc1-c1cn(S(=O)(=O)c2ccc(F)cc2)nc1N	i
Clc1ccc2oc(-c3ccccn3)nc2c1	i
Cc1csc(SCCN2C(=O)c3ccccc3C2=O)n1	i
CC(CC#CCN1CCOCC1)OCCC#N (centres undefined)	i
CC(=O)c1cccc(NC(=O)c2cc(C(C)C)on2)c1	i
CCOc1ccc(C(C)=O)cc1CSc1nnc(-c2cccs2)n1CC1CCCO1 (centres undefined)	i
CCCOc1ccc(-c2nnc(-c3ccco3)o2)cc1	64
CCOC(=O)N1CCC(NC(=O)c2cnn3c(C(F)(F)F)cc(-c4cccc(OC)c4)nc23)CC1	i
CNc1ccccc1-n1ccc(-c2ccccc2)n1	i
COc1ccc(-c2noc(-c3ccco3)n2)cc1OC	i
O=c1[nH]c2ccccc2nc1-c1cccs1	i
FC(F)(F)c1ccc(N2CCN(c3cc(-c4ccccc4)nc4ncnn34)CC2)nc1	71
CN1CCN(c2ccc(NC(=O)c3ccc4c(c3)OCO4)cc2)CC1	i
CCOC(=O)C1CCN(C(=O)CN(c2cccc(OC)c2)S(=O)(=O)c2ccccc2)CC1	i
CC(=O)c1cccc(-n2nnnc2SCC(=O)N2CCCC2)c1	i
Cc1cccc(-n2ncc3c(N(C)C4CCCCC4)ncnc32)c1	77
Nc1nonc1-c1noc(CCCN2C(=O)c3ccccc3C2=O)n1	i
COc1ccc(-c2cc(C(=O)OC3CCOC3=O)c3ccccc3n2)cc1OC (centres undefined)	i
CCOC(=O)c1sc(NC(=O)c2cc3c(C)nn(-c4ccccc4)c3s2)nc1C	i
Cc1cccc(N(C)C(=S)Oc2ccc3ccccc3c2)c1	i
CC(C)(C)c1ccc(OCc2nc(-c3ccccn3)no2)c(Br)c1	i
COc1cc(C2C(C#N)=C(N)Oc3cc(N)ccc32)cc(OC)c1OC (centres undefined)	63
COCCCNc1oc(-c2ccccc2OC)nc1C#N	i
SMILES	SF-1 inh
Cn1c(=O)c2nc(-c3ccc(Cl)cc3Cl)oc2c2ccccc21	i
Cc1nc(SCC(=O)Nc2c(C)n(C)n(-c3ccccc3)c2=O)[nH]c(=O)c1Cc1ccccc1	i
COc1ccc(OC)c(N(CC(=O)N2CCN(c3cc(Cl)ccc3C)CC2)S(C)(=O)=O)c1	i
Cc1nn2cc(-c3ccc(N)cc3)nc2s1	i
Cc1ccc(C)c(N2CCN(C(=O)CCCn3c(=S)[nH]c4cc5c(cc4c3=O)OCO5)CC2)c1	i
COc1cc(/C=N/O)ccc1OCc1ccc(C(=O)O)cc1	91
CSc1nncc(-c2ccc(F)cc2)n1	i
COC(=O)Cc1[nH]nc2c1C(c1cccc(OC)c1OC)C(C#N)=C(N)O2 (centres undefined)	i
COc1nc(Nc2nc3ccccc3c(=O)[nH]2)nc2ccc(C)cc12	76

Bioassay records deposited in PubChem BioAssay by The Scripps Research Institute Molecular Screening Center.
